Compound activity deposited in PubChem by National Center for Advancing Translational Sciences (NCATS).
KDM5B inhibitor: blocks human KDM5B histone demethylase activity; Q9UGL1; KDM5B demethylase, FDH-coupled NADH fluorescence (FDH is formaldehyde dehydrogenase); Potency, µM (series often up to 57.7 µM), actives largely listed as inhibitors; hit rate 2.6% among 220,000; AID 1347165; active = well fitted inhibition curve with a large enough effect; inconclusive = small, poorly fitted or top-dose-only effect; inactive = no such curve, though single readings can be large or run the other way; note: potency is the fitted concentration of half-maximal effect; 0% is about no effect; nearly all actives have a fitted effect of over 70% in size
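Inhibition is measured as reduced NADH fluorescence generation from FDH coupling to formaldehyde release. Truncated KDM5BΔAP at 200 nM final acts on H3K4me3 peptide (12.5 µM in substrate mix) in pH 7.5 HEPES buffer with Tween-20, 30 min, room temperature.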
IP6K1 inh: IP6K1 kinase inhibition; Q92551; IP6K1 kinase, ADP-Glo luminescence, 2 h; hits give low values; activity change, % (series mostly up to about 58 µM); hit rate 0.81% among 140,000; AID 1645851; in the data active = activity change below about -25%; note: % is set by controls: 0 for no effect and ±100 for the full control effect
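ADP-Glo luminescence measures ADP made by human IP6K1 during a 2 h RT reaction with ATP/IP6 (mix at 1.3 mM/130 uM); top library doses 57.5 and 19.1 uM final.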
* = called active by the depositor; i = inactive; ? = inconclusive; . = no result shown. Sampled rows, rich in hits. Any-hit rate of the full collection: about 2.8%.

SMILES	KDM5B inhibitor	IP6K1 inh
COc1ccc2cc(C(=O)N3CCN4CCS(=O)(=O)N(C5CC5)C(=O)C4C3)[nH]c2c1 (configuration not stated)	i	0
CC(C)c1nc(N2CCOCC2)ncc1C(=O)O	?	-15
COCCNC(=O)c1cc(-c2ccc(Cl)cc2Cl)nc2c1cnn2C	?	3
Cn1ccc2c(C(=O)NCCc3cnc[nH]3)nc(-c3cnn(Cc4ccccc4)c3)cc21	32µM*	-6
COc1ccc(C(=O)Nc2c(C(=O)c3ccccc3)oc3ccccc23)cc1	i	10
Cc1ccc2nc(C)c(C(=O)N3CCN(c4ccc(F)cc4)CC3)cc2c1	i	.
O=C1c2cc(N3CCOCC3)nc(-c3ccccc3Oc3ccccc3)c2CN1C1COC1	28µM*	0
O=C(c1ccccc1Cl)N1CCN(CCCn2nc3n(c2=O)CCCC3)CC1	.	-3
Cc1cn2nc(C(=O)NCc3cc(F)cc(F)c3)cc2c(=O)[nH]1	i	-17
COc1ccc(CCCc2nnc(SCC(=O)Nc3cccc(C)c3)o2)cc1C	i	10
CCC(CNC(=O)c1ccc2c(c1)NC(=O)CS2)c1ccccc1 (configuration not stated)	i	.
Cn1ccc2c(C(=O)NCc3cccnc3)nc(-c3ccc(CO)cc3)cc21	i	-12
COCc1nc2nccc(-c3ccc(OC)cc3F)n2n1	28µM*	-3
O=C(NCc1ccc(C(F)(F)F)cc1)c1cc(-c2ccsc2)c2nncn2n1	.	14
CCN1C[C@H]2COc3ccccc3[C@H]2N(C(=O)COc2ccccc2)CCC1=O	.	-4
Cc1cnc(-c2ccccc2)n1C1CCN(C(=O)CC2CCCCC2)C1 (configuration not stated)	.	-4
COc1ccc(-c2[nH]nc3ncc(-c4cccnc4OC)nc23)c(C)c1	35µM*	8
Cc1cc2cc(-c3c(C)noc3C)nc(Nc3cccc(F)c3)c2o1	?	10
CCc1ccc(/C=C2\N=C(SC)SC2=O)cc1	i	.
COc1ccc(CN2CCNc3cc(Nc4ccccc4)ncc3C2)cn1	32µM*	1
COc1ccc(Nc2ccnc(N3CCC(C(=O)NCC(F)(F)F)CC3)n2)cc1	.	-1
Cc1nc(N2CCCCC2)ncc1C(=O)N[C@H]1[C@H]2CCO[C@H]2[C@@H]1N(C)C	22µM*	12
CC(C)NC(=O)C1CCCN(Cc2cccc(-c3ccsc3)c2)C1 (configuration not stated)	.	-10
Fc1ccc2nc(CO[C@H]3CN(Cc4ccc5ccccc5n4)C[C@H]3F)[nH]c2c1	35µM*	-4
CC1=C[C@@H](CNC(=O)C(C)(C)C)[C@H](C(C)C)C[C@H]1CC(=O)N1CCN(c2ccccn2)CC1	20µM*	1
SMILES	KDM5B inhibitor	IP6K1 inh
CCNc1nc2c(s1)C(c1cccnc1)CC(=O)N2 (configuration not stated)	?	-46*
COc1ccc(-c2noc([C@@H]3CCCN3C(=O)Cc3ccc(F)cc3)n2)cc1OC	28µM*	4
COc1ccccc1-c1nc2nccc(-c3ccc(Cl)cc3)n2n1	32µM*	5
Cc1nc(CCNc2nc(-c3ccccn3)nc3c2c(C)nn3C)no1	?	1
Cc1cc(C2=NNC(=NC(C)(C)C)SC2)c(C)n1C1CC1	i	.
CCOc1cccn2c(=O)c(-c3cc(C)n(-c4ccc(Cl)cc4)n3)c(C)nc12	?	3
CN1CCCC2(CCN(c3ccc(C#N)cn3)C2)C1=O (configuration not stated)	i	9
COc1ccccc1C(=O)N1CCC(n2cc(-c3nc(C(C)C)no3)nn2)CC1	i	4
COc1ccccc1-c1cc2c(ccn2Cc2ccncc2)c(N2CCOCC2)n1	?	-5
Cc1ccc(C2C(C#N)=C(SCC(=O)Nc3cccc(C)c3C)NC3=C2C(=O)CCC3)o1 (configuration not stated)	i	.
Cc1cc(C[C@@H]2COC[C@@H]2NC(=O)COc2cccc(C)c2C)on1	20µM*	2
CCOC(=O)c1c(C)sc2c1OC(N)=C(C#N)C21C(=O)N(Cc2ccccc2F)c2ccccc21 (configuration not stated)	i	.
OC[C@H]1O[C@@H](Oc2cc(O)cc(/C=C/c3ccc(O)cc3)c2)[C@H](O)[C@@H](O)[C@@H]1O	.	19
COc1ccc(C2=C(C=O)C(c3ccccc3)c3ccccc3O2)cc1 (configuration not stated)	i	.
Cc1cccc(NC(=O)N2CC(Oc3cccc(-c4nc(C)no4)c3)C2)c1	.	11
COc1cccc(C(=O)NCCn2ccn3nc(-c4ccc(C)c(C)c4)cc3c2=O)c1OC	35µM*	-12
COc1ccc(-c2ccc3nnc(CNC(=O)CNC(=O)c4ccccc4)n3n2)cc1	28µM*	-7
